The target in the assay is furin, P09958. Put plainly: furin cleavage Z-score vs untreated control; higher = more cleavage, active = 3.5 or more, inactive = 1 or less, 8 variable residues between constant flanks. The procedure, abridged:
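Abundance of DNA freed from bead-bound 8-mer peptide–cDNA fusions by purified furin was measured as sequencing read counts after PCR adapter tagging. Cutting ran 7.5, 15 or 30 min in 0.01 ml of 50 mM HEPES pH 7.5 with CaCl2 and NaCl at 1:10 enzyme:substrate. The cleavage Z-score expresses these log counts against furin-free reactions after lowess adjustment and median absolute deviation scaling.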

The other results are listed elsewhere or left out. The hit rate among all sequences tested is not known here.

furin, P09958, sequence (P09958 whole entry, the tested form may be a part): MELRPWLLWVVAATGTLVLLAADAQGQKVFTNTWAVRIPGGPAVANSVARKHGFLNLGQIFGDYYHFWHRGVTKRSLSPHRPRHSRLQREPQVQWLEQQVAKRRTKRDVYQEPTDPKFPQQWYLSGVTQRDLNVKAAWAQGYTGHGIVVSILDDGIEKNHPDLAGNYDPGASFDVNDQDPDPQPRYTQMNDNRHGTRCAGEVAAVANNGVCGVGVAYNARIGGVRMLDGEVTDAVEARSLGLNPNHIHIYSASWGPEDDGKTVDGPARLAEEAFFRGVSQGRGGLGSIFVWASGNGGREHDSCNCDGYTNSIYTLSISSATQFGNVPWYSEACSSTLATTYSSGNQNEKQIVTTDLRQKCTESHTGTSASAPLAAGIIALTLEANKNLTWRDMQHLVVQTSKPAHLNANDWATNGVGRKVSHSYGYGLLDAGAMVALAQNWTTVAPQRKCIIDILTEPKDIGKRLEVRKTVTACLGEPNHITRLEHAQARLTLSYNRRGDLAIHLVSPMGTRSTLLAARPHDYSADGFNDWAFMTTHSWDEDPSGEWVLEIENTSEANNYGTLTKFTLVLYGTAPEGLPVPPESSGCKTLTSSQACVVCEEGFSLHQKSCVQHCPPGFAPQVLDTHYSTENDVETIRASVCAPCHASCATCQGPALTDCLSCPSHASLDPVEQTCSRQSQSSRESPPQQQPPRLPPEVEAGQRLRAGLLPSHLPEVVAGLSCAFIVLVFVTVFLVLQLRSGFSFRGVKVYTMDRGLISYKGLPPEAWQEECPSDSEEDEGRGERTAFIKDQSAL

In the case of CATTPCSGWWAGNASASA [HC1908], the “furin cleavage Z-score” value was -0.371 (inactive) (7.5 min), -1.44 (inactive) (15 min) and 0.0983 (inactive) (30 min).

With CAMEECSQHGAGNASASA [HC1776], the “furin cleavage Z-score” value is -0.484 (inactive) (7.5 min), 0.542 (inactive) (15 min) and -0.44 (inactive) (30 min).

For CAEVPCHSPSAGNASASA [HC2377], the “furin cleavage Z-score” value by setting is: (7.5 min) -0.25 (inactive); (15 min) -0.38 (inactive); (30 min) 1.09.

Take CAEVFCHRPSAGNASASA [HC2347]: the “furin cleavage Z-score” value runs as follows: (7.5 min) -0.391 (inactive); (15 min) -1 (inactive); (30 min) 0.51 (inactive).

Take CAHWSVTKRDAGNASASA [FS-336]: the “furin cleavage Z-score” value reads like this: (7.5 min) 0.168 (inactive); (15 min) 0.304 (inactive); (30 min) 0.862 (inactive).

With CAILRRHVGPAGNASASA [HC1111], the “furin cleavage Z-score” value is 0.0974 (inactive) (7.5 min), -0.838 (inactive) (15 min) and 0.671 (inactive) (30 min).

On to CAQHSVRKRDAGNASASA [FS-1150], for which the “furin cleavage Z-score” value (7.5 min) is 11.7 (active), the “furin cleavage Z-score” value (15 min) was 12.2 (active) and the “furin cleavage Z-score” value (30 min) is 10.4 (active).

In the case of CAHLQRQKRDAGNASASA [FS-440], the “furin cleavage Z-score” value (7.5 min) was 6.68 (active), the “furin cleavage Z-score” value (15 min) is 7.1 (active) and the “furin cleavage Z-score” value (30 min) was 5.53 (active).

Turning to CAPKRRQKRDAGNASASA [FS-1048], the “furin cleavage Z-score” value was 13.5 (active) (7.5 min), 14.7 (active) (15 min) and 10 (active) (30 min).

With CAILRRHKRDAGNASASA [FS-1214], the “furin cleavage Z-score” value by setting is: (7.5 min) 10.7 (active); (15 min) 10.2 (active); (30 min) 7.94 (active).

As to CAVVCCSNSYAGNASASA [HC2061], the “furin cleavage Z-score” value is 0.77 (inactive) (7.5 min), -0.0199 (inactive) (15 min) and 0.92 (inactive) (30 min).

As to CALVPCHRPSAGNASASA [HC2305], the “furin cleavage Z-score” value is 0.746 (inactive) (7.5 min), 0.178 (inactive) (15 min) and 0.32 (inactive) (30 min).

With CAEIVVCCSMAGNASASA [HC2124], the “furin cleavage Z-score” value is 0.157 (inactive) (7.5 min), -0.897 (inactive) (15 min) and 0.583 (inactive) (30 min).
